Measurements published in PubChem BioAssay (NCI).
The panel holds about 83,000 compounds, 20% with a hit somewhere; the sample as a whole holds those more often.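 Method: cells in 96-well plates; compound added at one concentration; 48 h incubation; percent growth measured; values under 10 scored active.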 Activity calls are given as the source filed them.

The compounds below were run on MDA-MB-468 breast (assay: NCI-60 one-dose screen, 48 h (100 = growth as untreated, 0 = no growth, -100 = all killed)). Details: 10 µM unless noted.
For `OCC1CCC(O)C(CO)N1` (stereo unspecified), the growth was 104% (inactive). For `Clc1ccc2[nH]cc(-c3nc(-c4c[nH]c5ncccc45)cs3)c2c1`, the growth was 45.2% (inactive). For `S=c1[nH]nc(-c2cc3ccc2CCc2ccc(cc2)CC3)n1C1CC1`, the growth was 106% (inactive). In the case of `O=C(Nc1ccc(Br)cc1F)c1cc(I)ccc1O`, the growth is reported as -1.19% (active). In the case of `O=C(Nc1ccc(-n2cc(-c3ccncc3)c(-c3ccc(Cl)c(O)c3)n2)cc1)c1ccc(Cl)c(C(F)(F)F)c1`, the growth is reported as -12% (active). With `COc1cccc(-c2nn(-c3ccccc3)cc2-c2ccnc(NCCCNC(=O)c3ccccc3)c2)c1` the growth was 15.2% (inactive). With `Cc1cc(N2CCOCC2)nc(N[C@@H]2CCC[C@H](Nc3ccnc4cc(Cl)ccc34)C2)n1` the growth was -6.14% (active). `COc1nc2ccc(C)cc2cc1-c1nc2c(cnn2-c2ccccc2)c(=O)[nH]1` was tested, and the growth was 69.4% (inactive). `C=CCSc1nnc(COc2ccc3c(C)c(Cc4ccccc4)c(=O)oc3c2C)o1` was tested, and the growth was 113% (inactive). With `CCC(C)(C)C(=O)O[C@H]1C[C@@H](C)C=C2C=C[C@H](C)[C@H](CC[C@@H]3CC=CC(=O)O3)[C@H]21` the growth was 52.1% (inactive). In the case of `S=C(NCc1ccc2c(c1)OCO2)N1CCN(c2ncnc3c2oc2ccccc23)CC1`, the growth is reported as -11% (active). `O=C(Nc1ccccc1)Nc1ccc2cc3ccc(NC(=O)Nc4ccccc4)cc3nc2c1` was tested, and the growth was -57.8% (active). In the case of `CCN1C(=O)N(CC)C2C1NN=c1s/c(=C\c3ccccn3)c(=O)n12` (stereo unspecified), the growth is reported as -26.9% (active). With `ClC1=C(Cl)C(Cl)=C(Cl)C1=Cc1ccc(Cl)cc1` the growth was 45.3% (inactive). In the case of `O=C(O)c1cn(C2CC2)c2cc(N3CCN(C(=O)CN4C(=O)CSC4=O)CC3)c(F)cc2c1=O`, the growth is reported as 96.4% (inactive). For `O=C(CN1C(=O)c2ccccc2S1(=O)=O)Nc1nc(-c2cc3ccccc3oc2=O)cs1`, the growth was 100% (inactive). With `COc1ccc(NC(=O)CSc2nc(C)c(C(C)=O)n2-c2ccc(Cl)cc2)cc1` the growth was 98.8% (inactive). With `CCCOc1cc2ccccc2cc1C(=O)Nc1nc(NC)c2c(ccc3nccc32)[nH]1` the growth was -59.7% (active). In the case of `CCC(C)C1NC(=O)C(CCCCN)NC(=O)C(CCCCN)NC(=O)C(CC(C)C)NC(=O)C(CCCCN)NC(=O)C(C(C)CC)NC(=O)C(C(C)C)NC(=O)C(C(C)CC)NC(=O)C(CCCCN)NC(=O)C(CCCCN)NC(=O)C(C)NC(=O)C(CCCCN)NC(=O)C(CC(C)C)NC1=O` (stereo unspecified), the growth is reported as 1.45% (active). `COc1ccc(-c2ccnc3c(C#N)c(Nc4ccccc4)nn23)cc1OC` was tested, and the growth was 79.4% (inactive). In the case of `O=C1/C(=C\c2ccco2)SC(=S)N1CCc1ccc(O)cc1`, the growth is reported as 54.9% (inactive). For `COc1cc(C(=O)N/N=C/c2cccc([N+](=O)[O-])c2)cc(OC)c1OC`, the growth was 6.95% (active). For `Cc1ccc2c(n1)C(=O)c1[nH]c3ccccc3c1C2=O`, the growth was -15.8% (active). For `COc1ccc(/C=C/c2c(C(=O)/C=C/c3cccs3)c(C)nc3ccccc23)cc1`, the growth was 66.9% (inactive). `COc1ccc(C(=O)c2sc3nc4c(cc3c2N)CCCC4)cc1OC` was tested, and the growth was -5.94% (active). `O=C1/C(=C\c2cn(Cc3ccccc3)c3ccc(Br)cc23)c2ccccc2N1c1c(Cl)cccc1Cl` was tested, and the growth was 84.1% (inactive). For `COc1ccc(OC)c(-c2c(C#N)c(-c3ccco3)nc3c2c(-c2ccccc2)nn3-c2ccccc2)c1`, the growth was 98.4% (inactive). For `COC(=O)[C@]12CCC(C)(C)C[C@H]1[C@H]1C(=O)C[C@@H]3[C@@]4(C)c5c([nH]c6ccccc6c5=O)C(C)(C)[C@@H]4CC[C@@]3(C)[C@]1(C)CC2`, the growth was 34.5% (inactive). `CCCCC(N)(C(=O)O)C1CCCC1` (stereo unspecified) was tested, and the growth was 107% (inactive). With `Cn1ccnc1C(=O)/C=C/C=C/c1ccc(C(=O)Nc2ccc(F)cc2)cc1` the growth was 35.3% (inactive). With `C[C@@H](N)c1ccc(C(=O)Nc2ccnc3[nH]ccc23)cc1` the growth was 49.2% (inactive). In the case of `Cc1ncc(C(=O)Nc2ccc(CN3CCN(C)CC3)c(C(F)(F)F)c2)cc1C#Cc1cnc2cccnn12`, the growth is reported as 7.08% (active). In the case of `CCCCC(=O)Nc1c(C(=O)Nc2ccccc2)sc2nc3c(cc12)C(OC(=O)CCCC)CCC3` (stereo unspecified), the growth is reported as 56.2% (inactive). `CCN(CC)CCn1c2ccc(OC)cc2c2sc3cc(OC)ccc3c(=O)c21` was tested, and the growth was 14.5% (inactive). With `N#Cc1ccc(OC(=O)Nc2c(Cl)cc(Cl)cc2Cl)cc1` the growth was 97% (inactive). For `CC1=C(C(=O)/C=C/c2c[nH]c3ccccc23)C(c2ccccc2)NC(=S)N1` (stereo unspecified), the growth was 102% (inactive).
